The values that follow come from PubChem BioAssay (NCI).

Some test systems named below: SR leukemia; RPMI-8226 leukemia; OVCAR-8 ovarian; OVCAR-5 ovarian; SK-OV-3 ovarian; IGROV1 ovarian; OVCAR-3 ovarian; HS 578T breast; NCI/ADR-RES ovarian; T-47D breast; BT-549 breast; MDA-MB-435 melanoma; SW-620 colon; MCF7 breast; HCC-2998 colon; KM12 colon; MDA-MB-468 breast; OVCAR-4 ovarian; HCT-116 colon.
Holding throughout (assay): NCI-60 one-dose screen, 48 h (100 = growth as untreated, 0 = no growth, -100 = all killed)
Common to all, as to details: 10 µM unless noted

This is part of a sample that, as a whole, favours compounds with a hit. Of some 83,000 tested, about 20% had one in any assay.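 Negative percent growth values reflect cell death: -40 means 40% of the cells present at the start died, and -100 means all died.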 A number with no mark means an inactive call. Calls of active or inactive are those of the source. The calls were made as follows: active = growth percent below 10; inactive = the rest.

With `CCOC(=O)/C=C/c1cccc2c1C(=O)NC(C)(c1cc3cc(Br)ccc3oc1=O)N2` (stereo not given), the growth in the assay on SR leukemia was 27.7%; in the assay on RPMI-8226 leukemia it was 32%; with OVCAR-8 ovarian, 37.8%; with OVCAR-5 ovarian it was 76.4%; in the assay with SK-OV-3 ovarian it was 38.6%; in the assay on IGROV1 ovarian, 18.2%. The growth in the assay with OVCAR-3 ovarian was 48.4%; in the assay with HS 578T breast, 63.2%; with NCI/ADR-RES ovarian, 42.2%; in the assay with T-47D breast it was 18.2%; in the assay with BT-549 breast, -66.3% (active); with MDA-MB-435 melanoma it was 54.7%. Further, the growth is 61.2% in the assay with SW-620 colon; 35.3% with MCF7 breast; 68.8% in the assay with HCC-2998 colon; 41.1% in the assay on KM12 colon; 32.3% with MDA-MB-468 breast.
On to `COc1ccc(-c2c(Nn3cnnn3)no[n+]2[O-])cc1`, for which the growth in the assay on SR leukemia was 38.7%; in the assay on RPMI-8226 leukemia, 42%; in the assay on OVCAR-8 ovarian, 46.4%; in the assay with OVCAR-4 ovarian it was 53.4%; in the assay on SK-OV-3 ovarian, 91.1%; in the assay with IGROV1 ovarian, 19.8%. In addition, the growth in the assay on OVCAR-3 ovarian is 46.5%; in the assay with HS 578T breast it was 50%; with NCI/ADR-RES ovarian, 54.9%; in the assay on T-47D breast, 48.8%; in the assay with BT-549 breast, 61.1%; in the assay with MDA-MB-435 melanoma, 44.4%. Further, the growth in the assay on SW-620 colon is 41.5%; in the assay with MCF7 breast, 31%; in the assay with HCT-116 colon, 23.8%; with HCC-2998 colon it was 56.2%; in the assay with KM12 colon it was 68.2%.
As for `CC1(C)CC[C@]2(C(=O)O)CC[C@]3(C)C(=CCC4[C@@]5(C)C[C@@H](O)[C@@H]6OC(c7ccco7)OC[C@@]6(C)C5CC[C@]43C)C2C1` (stereo not given in full), the growth is 18.2% in the assay with SR leukemia; 15% in the assay on RPMI-8226 leukemia; 26.9% in the assay with OVCAR-8 ovarian; 65.4% in the assay on OVCAR-5 ovarian; 75.6% in the assay on SK-OV-3 ovarian; 31.6% with IGROV1 ovarian. For the same compound, the growth is 20.5% in the assay on OVCAR-3 ovarian; 31.2% in the assay on HS 578T breast; 46.4% in the assay on T-47D breast; 13.9% with BT-549 breast; 12.2% in the assay on MDA-MB-435 melanoma; 23.6% in the assay on SW-620 colon. Further, the growth in the assay on MCF7 breast is 21%; in the assay on HCT-116 colon, 11.8%; with HCC-2998 colon, 34%; in the assay with KM12 colon, 17.3%; in the assay with MDA-MB-468 breast, 8.23% (active).
As for `O=c1[nH]c(=O)c2c(-c3cc4ccccc4oc3=O)ccnc2[nH]1`, the growth is 71.8% in the assay on SR leukemia; 95% in the assay with RPMI-8226 leukemia; 61.6% in the assay on OVCAR-8 ovarian; 111% with OVCAR-5 ovarian; 71.2% with SK-OV-3 ovarian; 79.4% in the assay with IGROV1 ovarian. Besides, the growth was 98.9% with OVCAR-3 ovarian; 70.4% with HS 578T breast; 86.9% in the assay with NCI/ADR-RES ovarian; 74.2% with T-47D breast; 70.2% with BT-549 breast; 101% with MDA-MB-435 melanoma. For the same compound, the growth in the assay with SW-620 colon was 98.9%; in the assay with HCT-116 colon it was 88.3%; in the assay with HCC-2998 colon, 98.8%; in the assay on KM12 colon, 95.4%; in the assay with MDA-MB-468 breast, 57.9%.
With `CCCCCCCCc1ccc(S(=O)(=O)Nc2ccc(CC)cc2C(=O)O)cc1`, the growth in the assay on SR leukemia is 96.7%; in the assay with RPMI-8226 leukemia, 71.1%; in the assay on OVCAR-8 ovarian, 95.1%; in the assay on OVCAR-4 ovarian, 96%; with SK-OV-3 ovarian it was 106%; with IGROV1 ovarian it was 97.4%. Further, the growth with OVCAR-3 ovarian was 113%; with HS 578T breast it was 103%; in the assay with NCI/ADR-RES ovarian it was 96%; in the assay with T-47D breast, 76.6%; in the assay with BT-549 breast, 108%; in the assay with MDA-MB-435 melanoma, 101%. Also, the growth is 103% in the assay with SW-620 colon; 86% with MCF7 breast; 87.7% with HCT-116 colon; 113% in the assay on HCC-2998 colon; 97.7% in the assay with KM12 colon.
As to `COc1c(F)ccc(C(=O)Nc2ccc3nc(NC(=O)C4CCCN(S(=O)(=O)c5cccc(Cl)c5)C4)sc3c2)c1F` (stereo not given), the growth was 44.5% in the assay on SR leukemia; 42.8% with RPMI-8226 leukemia; 98.8% in the assay with OVCAR-8 ovarian; 83.1% in the assay on OVCAR-4 ovarian; 105% in the assay with SK-OV-3 ovarian; 81.6% in the assay on IGROV1 ovarian. Also, the growth with OVCAR-3 ovarian is 105%; in the assay with HS 578T breast it was 62.6%; with NCI/ADR-RES ovarian, 80.5%; in the assay on T-47D breast it was 53.1%; in the assay on BT-549 breast it was 76%; with MDA-MB-435 melanoma it was 90.9%. The growth with SW-620 colon was 98.6%; in the assay with HCT-116 colon, 64.4%; with HCC-2998 colon it was 102%; in the assay on KM12 colon, 82.2%; in the assay on MDA-MB-468 breast, 88.8%.
As for `CC(=O)/C=C/c1cccc2c1C(=O)NC(C)(c1cc3cc(Br)ccc3oc1=O)N2` (stereo not given), the growth was -0.625% (active) with SR leukemia; 2.71% (active) in the assay on RPMI-8226 leukemia; 24.9% in the assay on OVCAR-8 ovarian; 27.2% with OVCAR-4 ovarian; 52.6% in the assay with SK-OV-3 ovarian; 25.3% in the assay with IGROV1 ovarian. Besides, the growth in the assay on OVCAR-3 ovarian was 28.1%; with HS 578T breast it was 46.6%; with NCI/ADR-RES ovarian, 32.9%; in the assay with T-47D breast it was 32%; with BT-549 breast, -8.15% (active); in the assay with MDA-MB-435 melanoma, 42.3%. Also, the growth is 32.3% with SW-620 colon; 13.4% in the assay on MCF7 breast; 15.1% in the assay on HCT-116 colon; 23.3% in the assay on HCC-2998 colon; 25.3% with KM12 colon; -6.53% (active) with MDA-MB-468 breast.
As for `CSc1ccc(NC(=O)c2ccc3nnn(/C(C#N)=C/c4ccccn4)c3c2)cc1`, the growth is -6.85% (active) in the assay with SR leukemia; -32.6% (active) in the assay with RPMI-8226 leukemia; -60.6% (active) with OVCAR-8 ovarian; -78.6% (active) in the assay on OVCAR-5 ovarian; 25.5% in the assay with SK-OV-3 ovarian; -76.7% (active) in the assay with IGROV1 ovarian. Further, the growth was -70.7% (active) in the assay with OVCAR-3 ovarian; -83.9% (active) in the assay on NCI/ADR-RES ovarian; -73.4% (active) in the assay on T-47D breast; -70.4% (active) in the assay with BT-549 breast; -78.4% (active) in the assay on MDA-MB-435 melanoma; -71.3% (active) with MCF7 breast. Also, the growth in the assay on HCT-116 colon is 0.694% (active); with HCC-2998 colon, -70.6% (active); in the assay on KM12 colon, -70.4% (active).
